This is part of a sample that, as a whole, favours compounds with a hit. Of some 79,000 tested, about 15% had one in any assay. Active and inactive are the calls of the source. Cut-off read from the data, not from the text of the source: active = growth inhibition above about 70%; inactive = the rest.
Legend:
[1] = NCI Yeast Anticancer Drug Screen. Data for the rad52 strain (AID 147);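 note: 0% = growth of vehicle-treated control cultures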; settings: S. cerevisiae rad52 mutant growth inhibition, stronger effect = higher value
Outline: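 Vehicle-treated cultures served as the reference for growth inhibition of compound-exposed yeast bearing a DNA repair mutation.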

[2] = NCI Yeast Anticancer Drug Screen. Data for the wt1 strain (AID 149);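 note: 0% = growth of vehicle-treated wt1 cultures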; settings: S. cerevisiae wt1 strain (SPY 50644) growth inhibition, stronger effect = higher value
Outline: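 wt1 strain grown with compound or vehicle; inhibition taken from the growth difference.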

[3] = NCI Yeast Anticancer Drug Screen. Data for the rad50EPP+ strain (AID 151);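 note: 0% = growth of vehicle-treated control cultures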; settings: S. cerevisiae rad50 mutant strain, stronger effect = higher value
Outline: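 In this screen, rad50EPP+ yeast were exposed to compounds. Growth inhibition was scored against vehicle-treated controls.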

[4] = NCI Yeast Anticancer Drug Screen. Data for the mgt1 strain (AID 153); settings: S. cerevisiae mgt1 mutant growth inhibition, stronger effect = higher value
Outline: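 mgt1 strain exposed; growth vs vehicle control recorded as inhibition.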

[5] = NCI Yeast Anticancer Drug Screen. Data for the rad50 strain (AID 155);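 note: 0% = growth of vehicle-only cultures of the same strain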; settings: S. cerevisiae rad50 strain growth inhibition, stronger effect = higher value
Outline: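 DNA repair mutant yeast, compound exposure, growth read-out; inhibition is taken relative to vehicle.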

[6] = NCI Yeast Anticancer Drug Screen. Data for the mec2-1 strain (AID 157); settings: S. cerevisiae mec2-1 strain, stronger effect = higher value
Outline: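 Vehicle-treated cultures served as reference for growth inhibition of compound-exposed mec2-1 yeast.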

[7] = NCI Yeast Anticancer Drug Screen. Data for the rad14 strain (AID 159);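 note: 0% = growth of vehicle-treated control cultures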; settings: S. cerevisiae rad14 strain growth inhibition, stronger effect = higher value
Outline: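 DNA repair-defective yeast, compound-exposed; % growth inhibition derived by comparison with vehicle-treated controls.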

[8] = NCI Yeast Anticancer Drug Screen. Data for the sgs1 mgt1 strain (AID 161);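 note: 0% = growth of cultures given vehicle only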; settings: S. cerevisiae sgs1 mgt1 strain, stronger effect = higher value
Outline: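 Test agents were incubated with a DNA-repair-mutant yeast strain. Growth was then read and compared against vehicle-treated controls.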

[9] = NCI Yeast Anticancer Drug Screen. Data for the CLN2oe strain (AID 163);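 note: 0% = growth of vehicle-only control cultures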; settings: S. cerevisiae CLN2oe strain, stronger effect = higher value
Outline: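 Inhibition relative to vehicle-treated yeast is reported. Cells: strain with genetic alteration in cell-cycle control, grown with compound.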

[10] = NCI Yeast Anticancer Drug Screen. Data for the cln2 rad14 strain (AID 165);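 note: 0% = growth equal to vehicle treated cultures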; settings: S. cerevisiae cln2 rad14 strain, stronger effect = higher value
Outline: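 Each compound was tested on cln2 rad14 yeast. Inhibition of growth was calculated against vehicle-exposed controls.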

[11] = NCI Yeast Anticancer Drug Screen. Data for the bub3 strain (AID 167); settings: S. cerevisiae bub3 mutant strain, stronger effect = higher value
Outline: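 In this screen, a yeast mutant lacking normal mitotic checkpoint function is challenged with compound. Relative growth versus vehicle gives the inhibition value.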

[12] = NCI Yeast Anticancer Drug Screen. Data for the wt2 strain (AID 169);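 note: 0% = growth of vehicle-treated yeast cultures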; settings: S. cerevisiae wt2 strain growth inhibition, stronger effect = higher value
Outline: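 Inhibition of yeast growth was determined after compound treatment, normalised to controls receiving only vehicle.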

[13] = NCI Yeast Anticancer Drug Screen. Data for the mlh1 strain (AID 171);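 note: 0% = growth of vehicle-treated control cultures of the same strain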; settings: S. cerevisiae mlh1 strain growth inhibition, stronger effect = higher value
Outline: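 Vehicle-normalised growth inhibition of a repair- or checkpoint-altered yeast strain following compound treatment.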

[14] = NCI Yeast Anticancer Drug Screen. Data for the sgs1 strain (AID 173);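 note: 0% = growth of vehicle-only control cultures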; settings: S. cerevisiae sgs1 mutant, stronger effect = higher value
Outline: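 Screen format: yeast with repair or checkpoint alterations, compound exposure, growth read relative to vehicle.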

[15] = NCI Yeast Anticancer Drug Screen. Data for the mlh1 rad18 strain (AID 175); settings: S. cerevisiae mlh1 rad18 strain growth inhibition, stronger effect = higher value
Outline: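 Vehicle-treated cultures served as the reference for growth inhibition in a yeast strain carrying DNA damage repair alterations exposed to each compound.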

[16] = NCI Yeast Anticancer Drug Screen. Data for the rad18 strain (AID 177); settings: S. cerevisiae rad18 mutant growth inhibition, stronger effect = higher value
Outline: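 Test articles were incubated with altered yeast defective in DNA damage repair. Results are given as inhibition of growth versus vehicle.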

[17] = at 5.0 µM (retest, dose inferred, filed as 0.5)
[18] = at 50.0 µM (retest, dose inferred, filed as 5.0)

Measured: growth inhibition

COc1ccc(N2CN(C)CSC2=S)cc1
active: [1]; at 100.0 µM 72% | [3]; at 33.0 µM 81% | [3]; at 100.0 µM 90% | [5]; [18] 95% | [5]; at 100.0 µM 83% | [6]; [17] 73% | [6]; [18] 96% | [6]; at 100.0 µM 75% | [11]; [18] 83% | [11]; at 100.0 µM 73% | [14]; at 100.0 µM 71% | [15]; [18] 97%
inactive: [1]; at 1.2 µM -27% | [1]; at 3.7 µM -11% | [1]; at 11.0 µM -1% | [1]; at 33.0 µM 43% | [2]; at 1.2 µM -18% | [2]; at 3.7 µM -14% | [2]; at 11.0 µM -22% | [2]; at 33.0 µM -1% | [2]; at 100.0 µM 58% | [3]; at 1.2 µM -36% | [3]; at 3.7 µM 10% | [3]; at 11.0 µM 58% | [4]; at 1.2 µM -51% | [4]; at 3.7 µM -48% | [4]; at 11.0 µM -36% | [4]; at 33.0 µM -11% | [4]; at 100.0 µM 61% | [5]; at 1.2 µM -20% | [5]; at 3.7 µM 3% | [5]; [17] 61% | [5]; at 11.0 µM 25% | [5]; at 33.0 µM 63% | [5]; at 50.0 µM 10.6% | [6]; at 1.2 µM -17% | [6]; at 3.7 µM -29% | [6]; at 11.0 µM -22% | [6]; at 33.0 µM -2% | [6]; at 50.0 µM 8.85% | [7]; at 1.2 µM -24% | [7]; at 3.7 µM -22% | [7]; at 11.0 µM -21% | [7]; at 33.0 µM -11% | [7]; at 100.0 µM 40% | [8]; [17] -20% | [8]; [18] 59% | [9]; at 1.2 µM -23% | [9]; at 3.7 µM -23% | [9]; at 11.0 µM -39% | [9]; at 33.0 µM -9% | [9]; at 100.0 µM 24% | [10]; [17] 22% | [10]; [18] 59% | [11]; at 1.2 µM -12% | [11]; at 3.7 µM -11% | [11]; [17] 35% | [11]; at 11.0 µM -12% | [11]; at 33.0 µM 32% | [12]; at 1.2 µM -25% | [12]; at 3.7 µM -15% | [12]; at 11.0 µM -22% | [12]; at 33.0 µM -7% | [12]; at 100.0 µM 58% | [13]; at 1.2 µM -53% | [13]; at 3.7 µM -52% | [13]; at 11.0 µM -48% | [13]; at 33.0 µM -3% | [13]; at 100.0 µM 57% | [14]; at 1.2 µM -43% | [14]; at 3.7 µM -41% | [14]; at 11.0 µM -39% | [14]; at 33.0 µM 7% | [15]; [17] 51% | [15]; at 50.0 µM 56.4% | [16]; at 1.2 µM -67% | [16]; at 3.7 µM -64% | [16]; at 11.0 µM -53% | [16]; at 33.0 µM -41% | [16]; at 100.0 µM 52%

Cc1cc(C(C)(C)CC(C)(C)C)cc(O)c1O
inactive: [1]; at 1.2 µM 12% | [1]; at 3.7 µM 34% | [2]; at 1.2 µM -19% | [2]; at 3.7 µM 9% | [3]; at 1.2 µM 44% | [3]; at 3.7 µM 69% | [4]; at 1.2 µM 23% | [4]; at 3.7 µM 40% | [5]; at 1.2 µM -7% | [5]; at 3.7 µM 12% | [5]; at 11.0 µM 69% | [6]; at 1.2 µM 29% | [6]; at 3.7 µM 37% | [7]; at 1.2 µM -7% | [7]; at 3.7 µM 9% | [8]; [17] 4% | [9]; at 1.2 µM 2% | [9]; at 3.7 µM 35% | [10]; [17] 37% | [11]; at 1.2 µM 1% | [11]; at 3.7 µM 19% | [11]; [17] 21% | [12]; at 1.2 µM 2% | [12]; at 3.7 µM 27% | [12]; at 100.0 µM 54% | [13]; at 1.2 µM 6% | [13]; at 3.7 µM 20% | [16]; at 1.2 µM 5% | [16]; at 3.7 µM 23%
active: [1]; at 11.0 µM 77% | [1]; at 33.0 µM 96% | [1]; at 100.0 µM 98% | [2]; at 11.0 µM 70% | [2]; at 33.0 µM 94% | [2]; at 100.0 µM 98% | [3]; at 11.0 µM 79% | [3]; at 33.0 µM 83% | [3]; at 100.0 µM 88% | [4]; at 11.0 µM 87% | [4]; at 33.0 µM 97% | [4]; at 100.0 µM 98% | [5]; [17] 95% | [5]; at 33.0 µM 93% | [5]; [18] 99% | [5]; at 50.0 µM 92% | [5]; at 100.0 µM 97% | [6]; [17] 97% | [6]; at 11.0 µM 72% | [6]; at 33.0 µM 95% | [6]; [18] 100% | [6]; at 50.0 µM 91.9% | [6]; at 100.0 µM 99% | [7]; at 11.0 µM 80% | [7]; at 33.0 µM 93% | [7]; at 100.0 µM 97% | [8]; [18] 97% | [9]; at 11.0 µM 81% | [9]; at 33.0 µM 97% | [9]; at 100.0 µM 98% | [10]; [18] 95% | [11]; at 11.0 µM 74% | [11]; at 33.0 µM 97% | [11]; [18] 99% | [11]; at 100.0 µM 98% | [12]; at 11.0 µM 71% | [12]; at 33.0 µM 89% | [13]; at 11.0 µM 85% | [13]; at 33.0 µM 88% | [13]; at 100.0 µM 99% | [15]; [17] 83% | [15]; [18] 100% | [15]; at 50.0 µM 92% | [16]; at 11.0 µM 88% | [16]; at 33.0 µM 96% | [16]; at 100.0 µM 98%
